Results published in the supplement of paper PMC3334620.
The full ranking holds about 33,000 sequences; the median of “E-score (-0.5 to 0.5)” is about -0.013, and the highest 2% start at about 0.3. What follows is part of a selection rich in the highest values, with near analogues and random picks from the rest.

Target: T1, Msn1 (UniProt P22148)
T1 sequence: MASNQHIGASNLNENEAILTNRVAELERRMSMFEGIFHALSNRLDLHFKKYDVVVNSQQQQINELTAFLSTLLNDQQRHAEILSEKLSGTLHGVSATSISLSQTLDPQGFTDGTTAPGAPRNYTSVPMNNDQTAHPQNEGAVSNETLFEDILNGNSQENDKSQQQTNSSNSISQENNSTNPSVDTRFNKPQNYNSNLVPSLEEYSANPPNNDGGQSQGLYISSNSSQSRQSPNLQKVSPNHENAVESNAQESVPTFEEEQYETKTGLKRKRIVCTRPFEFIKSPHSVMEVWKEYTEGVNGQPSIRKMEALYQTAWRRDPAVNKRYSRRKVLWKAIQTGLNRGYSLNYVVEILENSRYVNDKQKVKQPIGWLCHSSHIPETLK
Assay: PBM E-score (8-mer binding enrichment) (E-score (-0.5 to 0.5)); higher = stronger / more preferred TF binding
Conditions: protein concentration: 200 nM; construct: GST-full length
How it was run: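 Detection of bound protein used fluorescent anti-GST, with scans normalised by masliner. The proteins were GST-tagged yeast transcription factors applied at about 100-200 nM to universal all-10-mer Agilent arrays made double-stranded by primer extension. Each ungapped eight-base word, pooled with its reverse complement, was scored with an E-score from the Universal PBM Analysis Suite.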

| Sequence | PBM E-score |
| --- | --- |
| ACATGTGC | 0.0743 |
| CGAACATA | 0.128 |
| CTGTACAA | 0.161 |
| CACATATA | 0.0314 |
| GCTTGTCC | 0.454 |
| GGGACAGA | 0.262 |
| ACAGTACA | 0.189 |
| ACCAGGAA | -0.0403 |
| AAAAGTCC | 0.467 |
| CTCAGTCA | -0.173 |
| CTGCAAGC | -0.17 |
| TGGTCTAA | -0.0904 |
| CGTGTTAA | -0.00332 |
| CCTGCGGA | 0.00937 |
| GCTAGTGA | -0.00743 |
| CCAAATCG | -0.101 |
| CTGGCGTA | -0.252 |
| ACAAAATA | 0.188 |
| AAGACAAT | 0.409 |
| ATTGTCAA | 0.12 |
| ACTAAAAC | 0.14 |
| AGTGGACA | 0.389 |
| TGAAGACA | 0.328 |
| GCACAATA | -0.126 |
| GTTTAAAA | 0.0898 |

| Sequence | PBM E-score |
| --- | --- |
| CGTTGTCA | -0.023 |
| CGTTGTCC | 0.413 |
| ATCGCGTA | -0.176 |
| CCTTTCGC | -0.146 |
| CACCAGAC | 0.00954 |
| AGACATAG | 0.32 |
| CCCTAGTA | -0.0771 |
| TACGGAAA | 0.17 |
| GACATAGC | 0.295 |
| TTGACAAA | 0.266 |
| CCTCAAGC | -0.277 |
| ACAAAAGG | 0.229 |
| GTGGACGA | 0.18 |
| ATACCATA | 0.0438 |
| AGAACTCT | -0.119 |
| CTGACACA | 0.0572 |
| CCATGTCG | 0.239 |
| CGGACCAG | -0.125 |
| ATGGACGC | 0.122 |
| GCTACACC | -0.162 |
| ATCCGACA | 0.128 |
| GAACTGAA | -0.00121 |
| AGACAATA | 0.428 |
| AACAATCC | 0.136 |
| TGGGAGAA | -0.209 |

| Sequence | PBM E-score |
| --- | --- |
| ACAAGGAA | 0.178 |
| AGCCTTCC | -0.323 |
| TATGTAAA | 0.0978 |
| AGGACACT | 0.358 |
| AATGTGTC | 0.3 |
| ATGGGATG | -0.177 |
| GACATCAC | 0.118 |
| AAATCTCC | -0.234 |
| CATGTCGG | 0.224 |
| GCTTTCCC | 0.00071 |
| CGTCCACA | 0.188 |
| AATTGGAC | 0.342 |
| CAGACACA | 0.28 |
| TCAACGGA | -0.0103 |
| AGTCTAAA | 0.0711 |
| GTGGACAC | 0.356 |
| GTGAGAGA | -0.0903 |
| AGATTAAT | 0.0857 |
| CTCCTTCA | -0.3 |
| GCACCCGC | -0.163 |
| ATTGCCGG | -0.0182 |
| GAAATGCC | 0.00283 |
| ACGAATCG | 0.0506 |
| GATGGTCA | -0.0299 |
| CTTAGACA | 0.232 |

| Sequence | PBM E-score |
| --- | --- |
| CACAAAGC | 0.161 |
| ACCCTTAT | -0.0336 |
| AACGGGTC | -0.155 |
| CCCGAGAA | 0.0155 |
| GACGCCAA | -0.157 |
| CTTAGGAC | 0.269 |
| TAACAAAA | 0.228 |
| AGCTCACC | -0.141 |
| CTGGTACC | -0.121 |
| AAGGACAG | 0.296 |
| AAGTACGA | 0.133 |
| AGAATGTA | 0.167 |
| CCACCAAC | -0.0306 |
| ATTTCCCG | 0.188 |
| TCGGGAGA | 0.014 |
| AAGACAAG | 0.343 |
| ACCTTCTC | -0.183 |
| AGGTCACC | -0.0357 |
| AGACAAAA | 0.437 |
| CAGAAAGC | -0.0396 |
| AACGAATA | -0.0354 |
| ACACAAGC | 0.0155 |
| GACCCCCA | -0.377 |
| AATTTGAC | 0.194 |
| GTTTGTCA | 0.299 |

| Sequence | PBM E-score |
| --- | --- |
| ACAAATAA | 0.307 |
| AGGGGACA | 0.386 |
| CACATGTA | 0.121 |
| CGATGTCC | 0.436 |
| GATGTCGC | 0.0908 |
| CGTACAAC | 0.093 |
| TACGTCCA | 0.179 |
| ACAGACAG | 0.222 |
| CAATTGTG | -0.00904 |
| AAGTGCGC | -0.108 |
| TCAGTACA | 0.319 |
| ACAAATGT | 0.446 |
| AATCGAGT | -0.0102 |
| ACATTGTA | 0.143 |
| GACAAGTA | 0.369 |
| GAGGACAA | 0.466 |
| ATAGGACG | 0.242 |
| GGACATGA | 0.467 |
| CTGACAAG | 0.161 |
| CGTAGCTA | -0.123 |
| CGTACGGC | -0.134 |
| ACATGTAT | 0.312 |
| CTATGGAC | 0.257 |
| AGTGAGGA | -0.0425 |
| GCTTCCAA | -0.0663 |

| Sequence | PBM E-score |
| --- | --- |
| GCTTGTAC | 0.267 |
| AGCATGTA | 0.0635 |
| GGCTAAGA | 0.0666 |
| AGCTGGTC | -0.0428 |
| ATTTGTAG | 0.162 |
| TGAGAGAA | 0.00621 |
| AGACAAAT | 0.482 |
| ACCCGTTA | 0.00896 |
| GCTGCGTA | -0.124 |
| AAGGTACA | 0.166 |
| GAATGACA | 0.34 |
| AGGGACCT | -0.0323 |
| GCAAATAA | 0.0601 |
| GACGTTAC | 0.0854 |
| AGGAAACT | 0.025 |
| ATCCTAAC | 0.0664 |
| CACAAGGA | 0.0619 |
| ATGTCATA | 0.448 |
| GTAGGATA | -0.0803 |
| CCTTTGTC | 0.367 |
| ACTATGTC | 0.292 |
| ACTCCCTG | -0.28 |
| CGCCAGGC | -0.174 |
| CTAGCTCA | -0.0294 |
| AAAGCACG | 0.0204 |

| Sequence | PBM E-score |
| --- | --- |
| ACTTTGTC | 0.41 |
| GAGGAGCA | -0.184 |
| TAGTACAA | 0.321 |
| GAAGGCTC | -0.291 |
| AAGCCTCT | -0.17 |
| GACATGTA | 0.424 |
| ACATGTCA | 0.358 |
| CTCATGTC | 0.27 |
| GCCATTGA | 0.00063 |
| CGACGCCG | 0.0839 |
| AAAATTCA | 0.308 |
| GACAATCA | 0.217 |
| GTTGTTAA | 0.334 |
| AGCATGCG | -0.0235 |
| CGCGGTCC | -0.0855 |
| ATATGTCA | 0.401 |
| ACAACCCA | 0.0013 |
| ACAAACTG | 0.158 |
| ATGAGACG | -0.109 |
| CCTAACGC | -0.129 |
| AGCGGACT | -0.229 |
| CACTAGCA | -0.0794 |
